The results in this text go back to article PMC7819943, “Rice protein-binding microarrays: a tool to detect cis-acting elements near promoter regions in rice”.

Over roughly 68,000 sequences, “fluorescence intensity (a.u.)” has its median near 9,100; the highest 2% begin near 16,000. Only a selection was taken, and the highest values are over-represented in it overall.

OsWRKY34, sequence (Q0JBA9 entry or part of it): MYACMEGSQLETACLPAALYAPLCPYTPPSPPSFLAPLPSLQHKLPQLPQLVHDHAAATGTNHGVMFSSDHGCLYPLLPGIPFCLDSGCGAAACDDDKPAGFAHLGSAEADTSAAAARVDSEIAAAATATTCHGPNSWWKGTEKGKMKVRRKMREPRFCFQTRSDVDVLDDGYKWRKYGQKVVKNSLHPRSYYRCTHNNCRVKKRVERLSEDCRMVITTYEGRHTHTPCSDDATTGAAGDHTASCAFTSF

This assay deals with OsWRKY34 (Oryza sativa, UniProt Q0JBA9 1-250). In words: protein-binding microarray (RPBM); PBS, 2% BSA, 51.3 ng/ul salmon testes DNA, 50 uM zinc acetate, 200 nM TF, 25 C, 1 h; high values mean tight binding. Conditions: protein: recombinant; tags: N-terminal polyhistidine and DsRed monomer fusion (pET32a); label: CyDye5-dUTP incorporated in the synthesized complementary strand; 3' TTTTT single-stranded linker to array surface; dsDNA, one strand shown. The method in brief:
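Ni–NTA purification followed expression in E. coli BL21-CodonPlus of transcription factors fused N-terminally to a polyhistidine tag and DsRed. At 200 nM in PBS with 2% BSA, salmon testes DNA and 50 µM zinc acetate, the protein was incubated for 1 h at 25 °C with a custom Agilent array that had been primer-extended with Cy5-dUTP and blocked with 2% BSA. After washing, the array was read on an Axon 4000B scanner. The binding signal is per-feature fluorescence intensity in arbitrary units.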
For “ATATTATAAGTTGTTTTGACTTTTTGCTAGTCAAACTTATCGGAGTCACCTAGTGCAG”, the binding signal was 14200 fluorescence intensity (a.u.). Turning to “CTTTGGTCAAAGTCAAATTGTTTTAAGTTTGACCAAGTTTCGGAGTCACCTAGTGCAG”, the binding signal is 19600 fluorescence intensity (a.u.). In the case of “CGTGGTAATTTTTATTGGTAAGTGGTGGTGAAGTGGGTGACGGAGTCACCTAGTGCAG”, the binding signal is 8300 fluorescence intensity (a.u.). As to “TAAGTTGTTTGACTTTTTTTCTAGTCAAACTTGTCTGAGTCGGAGTCACCTAGTGCAG”, the binding signal was 17000 fluorescence intensity (a.u.). In the case of “GCAGTTTAACTTTGACCAAAGTCAAAATATTTTATAATTTCGGAGTCACCTAGTGCAG”, the binding signal was 8930 fluorescence intensity (a.u.). With “CACTTTATTTTTGAAAATTCGGGTGGGTAAGCTGGTGACTCGGAGTCACCTAGTGCAG” the figure was 19200 fluorescence intensity (a.u.); with “ATAAGATATTTTTGACTTTGGTCAAAGTCAAATTGTTTCACGGAGTCACCTAGTGCAG”, 15300 fluorescence intensity (a.u.); with “CGGCGGAGGGAGGATCGGGGTGGGTGGCGCAGCGGCGACGCGGAGTCACCTAGTGCAG”, 11200 fluorescence intensity (a.u.). As to “CCGAGCACCCACCCGCCGCCGCCGCCGTCGCCGATTCATGCGGAGTCACCTAGTGCAG”, the binding signal was 9080 fluorescence intensity (a.u.). As for “ATGTTGCCCTTTGTTCTGCTGTTTCCTGGTTATATGGGATCGGAGTCACCTAGTGCAG”, the figure is 17500 fluorescence intensity (a.u.); as for “TCGCCGCTTTCCCTTTCTCCCCTGCGCTCTCACGTCAAACCGGAGTCACCTAGTGCAG”, 8970 fluorescence intensity (a.u.); as for “CCTTTTCAAGTATTATTGCTGTTTGATTCATCTCTCTTTGCGGAGTCACCTAGTGCAG”, 9510 fluorescence intensity (a.u.). As for “TCGTCATCATCCTCGCCGCCATCGCCATCGCCATTGCCTACGGAGTCACCTAGTGCAG”, the figure is 9180 fluorescence intensity (a.u.); as for “TTATCTAGATTCGTATTACTAGGATGTGTCTCGTTCAACCCGGAGTCACCTAGTGCAG”, 8780 fluorescence intensity (a.u.); as for “ACTTCCCATTGTTGTTGCCATCGCCGCCGCCGCCGCCGCCCGGAGTCACCTAGTGCAG”, 12200 fluorescence intensity (a.u.). As for “TCCGTATTTTAATTAACGACGTCGTTGACTTTTTAACCACCGGAGTCACCTAGTGCAG”, the figure is 24200 fluorescence intensity (a.u.).

Turning to “GCTTCTGCTTCTTCTTGTTCTTGTTGCTGTTGGTAATACTCGGAGTCACCTAGTGCAG”, the binding signal is 11000 fluorescence intensity (a.u.). With “AAGATTTGCTGGGAGGGTGGGGTGGGGATTAGTCCCTAAACGGAGTCACCTAGTGCAG” the figure was 24500 fluorescence intensity (a.u.); with “CATATGCACTAACAAAACCGAGTAGGAGGGTGGGTATTTGCGGAGTCACCTAGTGCAG”, 8580 fluorescence intensity (a.u.); with “GCGAACTCCGAGCGCGGAGGTTGAGGCGGCGGCGAGCGTGCGGAGTCACCTAGTGCAG”, 9820 fluorescence intensity (a.u.). With “CTTCTCCCATGCGCCGCCGCAATCTCATCTCTCTGTTTTTCGGAGTCACCTAGTGCAG”, the binding signal is 9220 fluorescence intensity (a.u.). For the sequence “ATGTATAACACTGTTGACTTTTTAAGATATATTTGATCATCGGAGTCACCTAGTGCAG”, the binding signal was 15900 fluorescence intensity (a.u.). Regarding “TTACACATTTCTTTTTCATCACTGCTGATATGTTATCCTTCGGAGTCACCTAGTGCAG”, the binding signal is 9940 fluorescence intensity (a.u.).

As to “CCTCATGATGATGCCGAACGTCTCGACATTGACCGCGCCCCGGAGTCACCTAGTGCAG”, the binding signal is 9370 fluorescence intensity (a.u.). As for “AGCTGGATTACCCTTTATACATTTTACTTTAATCTCTTTGCGGAGTCACCTAGTGCAG”, the figure is 10900 fluorescence intensity (a.u.); as for “ATCGGCGCCGTCGACCGCGACCACCCTGCCGCCGAGCGCCCGGAGTCACCTAGTGCAG”, 10300 fluorescence intensity (a.u.); as for “CAAACAAAATGGGTTTCTTCTTACGGTTGTGGGCTTTTTCCGGAGTCACCTAGTGCAG”, 17400 fluorescence intensity (a.u.). On to “AACACCGTTCCTCCGCCGCGCCGTCATTGCCACCGGCCTCCGGAGTCACCTAGTGCAG”, for which the binding signal was 9730 fluorescence intensity (a.u.). With “TCGCAGCAGCTGTTTTACCGGCTAGTTTTTTGCACACATCCGGAGTCACCTAGTGCAG”, the binding signal is 8600 fluorescence intensity (a.u.). With “CTCTCTCTGTTTCGGCCTCTCATACTCACTCCTCGGCTTCCGGAGTCACCTAGTGCAG”, the binding signal was 11100 fluorescence intensity (a.u.).

“GTGGGTTGGGGTCGGCGAGGGATCCGGGCGGCGGGGTATGCGGAGTCACCTAGTGCAG”: the binding signal is 14000 fluorescence intensity (a.u.). With “GCAGACAACTCCGTCGCTGTTACTTCCTCTATGCCAAAACCGGAGTCACCTAGTGCAG” the figure was 9350 fluorescence intensity (a.u.); with “TGCATCTCGCCTTATCCCCGCGCCGGCGCTAGGCGAATCGCGGAGTCACCTAGTGCAG”, 8340 fluorescence intensity (a.u.). Take “TTGTGTAGGTTTTGTTTCTTTCTTCTTTTTTCGAAAAGAGCGGAGTCACCTAGTGCAG”: the binding signal was 8940 fluorescence intensity (a.u.). With “CGTCCTTATTGTGGTTTTCCACGTGTTTGTCTCTGTGTTTCGGAGTCACCTAGTGCAG” the figure was 13300 fluorescence intensity (a.u.); with “ATATGTTGTTTGACTTTTTTCATAGTCAGAAGTCTATTGGCGGAGTCACCTAGTGCAG”, 19000 fluorescence intensity (a.u.). With “ACAAATCCTGGTCATTTCTTGACCGTATGAATTCTAGAAACGGAGTCACCTAGTGCAG” the figure was 9650 fluorescence intensity (a.u.); with “TAGTGTTGGTTTGATTTTTATATCACTAGAGATGAACTAACGGAGTCACCTAGTGCAG”, 8560 fluorescence intensity (a.u.). “GGGCTTGTTGGGGTTGCTGTGGTAGCCGGGAGGGAGGGGACGGAGTCACCTAGTGCAG”: the binding signal is 28500 fluorescence intensity (a.u.).

For “TCCTCTACTGGTTCTACGTCTTCTCATAATCAACCCAAATCGGAGTCACCTAGTGCAG”, the binding signal was 11700 fluorescence intensity (a.u.).

In the case of “TATTCTTTCTCACGTAACGATTTTTTTTCATCATTAAGTTCGGAGTCACCTAGTGCAG”, the binding signal is 8230 fluorescence intensity (a.u.). As for “GGCGAGGGGAGAAGAGAAGAGGTGGGTGAGGTGGGGTTTCCGGAGTCACCTAGTGCAG”, the binding signal was 12800 fluorescence intensity (a.u.). As to “TTTCTTTTCATATATTTTTGTTTATTTTCTCTCATTTCTCCGGAGTCACCTAGTGCAG”, the binding signal was 11300 fluorescence intensity (a.u.). As for “GACTTTTCGGTTCTTAAGCTGACTTATAATTAGTCTAAACCGGAGTCACCTAGTGCAG”, the figure is 8630 fluorescence intensity (a.u.); as for “GACACGGAAAATCATGGTTTGACTTTTTTTTTTGGGACGGCGGAGTCACCTAGTGCAG”, 19400 fluorescence intensity (a.u.).
